These results are taken from PMC7826789 (International Journal of Molecular Sciences, 2021).

Some test systems named below: DMPK; DYRK1A; DYRK1B; DYRK2; EGFR(E746-A750del); EGFR(G719C); EGFR(G719S); EGFR(L747-T751del,Sins); EGFR(L858R); EGFR(L858R,T790M); EGFR(L861Q); EGFR(S752-I759del); EGFR(T790M); EGFR.
Conditions in all cases: Compound Concentration (nM):1000
In the next assay the test system is T1, DLK.
T1 construct: gene MAP3K12

The subject of the next assay is T2, DMPK2.
T2 construct: gene CDC42BPG

In another assay the test system is T3, DRAK1.
T3 construct: gene STK17A

The subject of a further assay is T4, DRAK2.
T4 construct: gene STK17B

Assay [1] relates to EGFR(L747-E749del, A750P).
Assay [2] deals with EGFR(L747-S752del, P753S).
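Note: KINOMEscan scanMAX binding as percent activity remaining versus control; lower means stronger binding.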

With `CN(C)CCNC(=O)Nc1ccc(N(C)c2ccnc(Nc3ccc(CS(C)(=O)=O)cc3)n2)cc1.Cl` [GW830900A], the “Percent Control” value in the assay on DLK was determined as 67%; in the assay on DMPK2, 91%; in the assay on DMPK it was 100%; in the assay on DRAK1, 100%; with DRAK2, 100%; with DYRK1A, 100%. For the same molecule, the “Percent Control” value is given as 100% in the assay on DYRK1B; 85% with DYRK2; 92% with EGFR(E746-A750del); 96% in the assay with EGFR(G719C); 97% in the assay on EGFR(G719S); 73% in [1]. Further, the “Percent Control” value in assay [2] was 79%; in the assay on EGFR(L747-T751del,Sins), 100%; in the assay on EGFR(L858R), 83%; in the assay with EGFR(L858R,T790M), 60%; with EGFR(L861Q) it was 100%; with EGFR(S752-I759del), 100%. The results for the “Percent Control” value in the assay with EGFR(T790M) and with EGFR were 64% and 95%, respectively.
As for `Cl.c1ccc(Cc2nc3ccc(Nc4ncnc5ccccc45)cc3[nH]2)cc1` [GR269666A], the “Percent Control” value was 83% in the assay with DLK; 100% with DMPK2; 100% in the assay on DMPK; 68% in the assay on DRAK1; 100% in the assay on DRAK2; 100% in the assay with DYRK1A. Further, the “Percent Control” value in the assay on DYRK1B worked out at 100%; in the assay with DYRK2 it was 73%; with EGFR(E746-A750del), 70%; in the assay with EGFR(G719C), 0%; in the assay on EGFR(G719S), 0.6%; in assay [1], 41%. The “Percent Control” value in [2] worked out at 70%; with EGFR(L747-T751del,Sins), 37%; in the assay with EGFR(L858R), 36%; in the assay with EGFR(L858R,T790M), 100%; with EGFR(L861Q), 9.8%; in the assay with EGFR(S752-I759del), 71%. The entries for the “Percent Control” value in the assay with EGFR(T790M) and in the assay with EGFR were 100% and 5%, respectively.
On to `COc1cc2ncnc(Nc3ccc4c(cnn4Cc4ccccc4)c3)c2cc1OC.Cl` [GW282449A], for which the “Percent Control” value in the assay on DLK was found to be 87%; in the assay with DMPK2, 100%; in the assay on DMPK it was 100%; with DRAK1, 100%; with DRAK2, 100%; in the assay with DYRK1A, 100%. For the same molecule, the “Percent Control” value with DYRK1B came to 97%; in the assay on DYRK2 it was 87%; in the assay with EGFR(E746-A750del), 6.7%; in the assay on EGFR(G719C), 0%; with EGFR(G719S) it was 1.4%; in assay [1], 11%. The “Percent Control” value is reported as 3.4% in assay [2]; 5.2% in the assay on EGFR(L747-T751del,Sins); 0.9% with EGFR(L858R); 78% in the assay on EGFR(L858R,T790M); 0% in the assay on EGFR(L861Q); 78% with EGFR(S752-I759del). For the same molecule, the “Percent Control” value with EGFR(T790M) came to 7.2%; in the assay with EGFR it was 4.4%.
As for `CCS(=O)(=O)c1ccc(OC)c(Nc2ncc(-c3cccc(OC)c3)o2)c1` [GW580509X], the “Percent Control” value in the assay on DLK came to 88%; with DMPK2, 100%; in the assay with DMPK, 100%; with DRAK1 it was 100%; in the assay on DRAK2 it was 100%; in the assay with DYRK1A, 39%. In addition, the “Percent Control” value in the assay with DYRK1B turned out to be 41%; in the assay on DYRK2, 23%; with EGFR(E746-A750del), 81%; with EGFR(G719C), 100%; in the assay with EGFR(G719S), 98%; in [1], 65%. For the same molecule, the “Percent Control” value in assay [2] stood at 85%; in the assay with EGFR(L747-T751del,Sins), 100%; in the assay with EGFR(L858R), 80%; in the assay with EGFR(L858R,T790M) it was 100%; with EGFR(L861Q) it was 81%; in the assay with EGFR(S752-I759del), 95%. Moreover, the “Percent Control” value came to 89% in the assay on EGFR(T790M) and 83% in the assay with EGFR.
Turning to `O=C1Nc2ccc(C(=O)c3ccco3)cc2C1=Cc1cc(Cl)c(O)c(Cl)c1` [GW406108X], the “Percent Control” value in the assay on DLK is 42%; in the assay on DMPK2, 100%; in the assay with DMPK, 100%; in the assay on DRAK1, 80%; in the assay with DRAK2, 32%; in the assay on DYRK1A, 0.4%. Moreover, the “Percent Control” value with DYRK1B is 1.9%; in the assay with DYRK2 it was 41%; with EGFR(E746-A750del) it was 86%; in the assay on EGFR(G719C), 73%; in the assay with EGFR(G719S), 58%; in [1], 100%. Besides, the “Percent Control” value in assay [2] is given as 94%; in the assay with EGFR(L747-T751del,Sins), 91%; with EGFR(L858R) it was 100%; in the assay with EGFR(L858R,T790M), 92%; in the assay on EGFR(L861Q) it was 57%; in the assay with EGFR(S752-I759del) it was 81%. Also, the “Percent Control” value amounted to 77% in the assay with EGFR(T790M) and 100% in the assay on EGFR.
Take `C[C@@H](Oc1cc(-n2cnc3ccc(OC4CCN(C)CC4)cc32)sc1C(N)=O)c1ccccc1Cl` [GSK579289A]: the “Percent Control” value in the assay with DLK was found to be 78%; in the assay with DMPK2, 100%; in the assay on DMPK it was 80%; in the assay on DRAK1, 100%; in the assay with DRAK2, 93%; in the assay on DYRK1A, 100%. Moreover, the “Percent Control” value with DYRK1B is listed as 100%; with DYRK2, 49%; with EGFR(E746-A750del) it was 92%; in the assay on EGFR(G719C) it was 81%; with EGFR(G719S), 59%; in assay [1], 58%. The “Percent Control” value in assay [2] was 100%; in the assay with EGFR(L747-T751del,Sins), 100%; in the assay with EGFR(L858R), 79%; in the assay on EGFR(L858R,T790M) it was 85%; with EGFR(L861Q), 64%; with EGFR(S752-I759del), 66%. Moreover, the “Percent Control” value with EGFR(T790M) is listed as 62%; with EGFR, 75%.
Consider `COc1cc(C)c(N(C)C(=O)CN(C)C)cc1Nc1nc(Nc2cccc(F)c2C(N)=O)c2cc[nH]c2n1` [GSK2219385], for which the “Percent Control” value with DLK was determined as 80%; with DMPK2 it was 99%; in the assay on DMPK it was 84%; in the assay with DRAK1, 88%; in the assay with DRAK2, 83%; with DYRK1A, 60%. The “Percent Control” value in the assay with DYRK1B was 100%; with DYRK2, 100%; in the assay on EGFR(E746-A750del) it was 100%; in the assay on EGFR(G719C) it was 98%; in the assay with EGFR(G719S), 75%; in assay [1], 98%. Moreover, the “Percent Control” value in assay [2] was found to be 100%; in the assay on EGFR(L747-T751del,Sins), 100%; in the assay with EGFR(L858R), 89%; in the assay with EGFR(L858R,T790M), 100%; in the assay on EGFR(L861Q), 82%; in the assay on EGFR(S752-I759del) it was 100%. For the same molecule, the entries for the “Percent Control” value in the assay with EGFR(T790M) and in the assay on EGFR were 56% and 87%, respectively.
With `NS(=O)(=O)c1ccc(N/N=C2\C(=O)Nc3ccc(Cl)cc32)cc1` [GW280670X], the “Percent Control” value in the assay on DLK was 96%; in the assay with DMPK2, 100%; with DMPK, 100%; in the assay with DRAK1, 100%; with DRAK2 it was 100%; in the assay on DYRK1A, 100%. In addition, the “Percent Control” value stood at 100% with DYRK1B; 93% with DYRK2; 100% with EGFR(E746-A750del); 100% in the assay on EGFR(G719C); 100% with EGFR(G719S); 100% in assay [1]. Further, the “Percent Control” value in assay [2] was 100%; with EGFR(L747-T751del,Sins) it was 100%; with EGFR(L858R), 100%; with EGFR(L858R,T790M), 100%; in the assay on EGFR(L861Q) it was 87%; with EGFR(S752-I759del), 87%. Moreover, the “Percent Control” value in the assay with EGFR(T790M) and with EGFR was 100% in each case.
Turning to `O=C(Nc1n[nH]c2nc(-c3ccc(O)cc3)c(Br)cc12)C1CC1` [SB-725317], the “Percent Control” value in the assay with DLK worked out at 100%; in the assay with DMPK2, 100%; with DMPK, 23%; with DRAK1, 100%; with DRAK2, 95%; in the assay on DYRK1A, 24%. For the same molecule, the “Percent Control” value amounted to 7.4% in the assay on DYRK1B; 6.6% in the assay with DYRK2; 91% in the assay with EGFR(E746-A750del); 100% in the assay with EGFR(G719C); 100% in the assay with EGFR(G719S); 76% in assay [1]. In addition, the “Percent Control” value in assay [2] was 99%; in the assay on EGFR(L747-T751del,Sins), 100%; in the assay with EGFR(L858R) it was 96%; in the assay on EGFR(L858R,T790M), 100%; with EGFR(L861Q), 100%; in the assay on EGFR(S752-I759del), 82%. The figures for the “Percent Control” value in the assay with EGFR(T790M) and with EGFR were 96% and 100%, respectively.
For the molecule `COc1cc(C=NNc2ncnc3c2cnn3-c2ccccc2)ccc1O` [GW513184X], the “Percent Control” value was found to be 96% with DLK; 100% with DMPK2; 100% in the assay with DMPK; 83% in the assay with DRAK1; 71% in the assay on DRAK2; 53% with DYRK1A. For the same molecule, the “Percent Control” value in the assay with DYRK1B was 66%; in the assay with DYRK2 it was 28%; in the assay on EGFR(E746-A750del), 26%; with EGFR(G719C) it was 58%; in the assay on EGFR(G719S), 44%; in [1] it was 46%. Moreover, the “Percent Control” value in assay [2] is on record as 33%; with EGFR(L747-T751del,Sins) it was 64%; in the assay with EGFR(L858R), 96%; with EGFR(L858R,T790M) it was 76%; in the assay on EGFR(L861Q), 62%; with EGFR(S752-I759del), 64%. The “Percent Control” value is given as 82% in the assay on EGFR(T790M) and 100% with EGFR.
